From PubChem BioAssay AID1159580 (chemical genetic matrix, 2015)
The campaign covered roughly 5,500 compounds. About 2,000 (36%) were called active. About 18% were inconclusive and are not listed. The list shows a part of the results. Values without a mark were called inactive. No stated cut-off is given here; in the data, active means normalized growth mostly below about 0.91 (no sharp cut-off); inconclusive means no clear call, values can overlap the other calls; inactive means mostly above about 0.92.

Assay: chemical genetic growth profiling, strain panel (AID 1159580);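 further: tested at 20 µM; growth read once vehicle control cultures reached saturation at 30 °C; 1 = growth at the plate median or of vehicle wells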
Conditions: S. cerevisiae deletion strains, growth OD

SMILES: C#C[C@]1(O)CCC2C3CCc4cc(OC)ccc4C3CC[C@@]21C (stereo not given in full)
- normalized growth (locus YAL021C, strain ccr4, stronger effect = lower value): 1.02
- normalized growth (locus YAL026C, strain drs2, stronger effect = lower value): 0.956
- normalized growth (locus YAL030W, strain snc1, stronger effect = lower value): 0.987
- normalized growth (locus YBL061C, strain skt5, stronger effect = lower value): 0.968
- normalized growth (locus YBR009C, strain hhf1, stronger effect = lower value): 0.933
- normalized growth (locus YBR023C, strain chs3, stronger effect = lower value): 0.913 (active)
- normalized growth (locus YBR171W, strain sec66, stronger effect = lower value): 0.959
- normalized growth (locus YBR231C, strain swc5, stronger effect = lower value): 0.953
- normalized growth (locus YBR279W, strain paf1, stronger effect = lower value): 0.967
- normalized growth (locus YCL011C, strain gbp2, stronger effect = lower value): 0.923
- normalized growth (locus YCL016C, strain dcc1, stronger effect = lower value): 0.912 (active)
- normalized growth (locus YCL061C, strain MRC1, stronger effect = lower value): 0.937
- normalized growth (locus YCL069W, strain vba3, stronger effect = lower value): 0.976
- normalized growth (locus YCR088W, strain abp1, stronger effect = lower value): 0.972
- normalized growth (locus YDL005C, strain med2, stronger effect = lower value): 0.985
- normalized growth (locus YDL040C, strain nat1, stronger effect = lower value): 0.982
- normalized growth (locus YDR001C, strain nth1, stronger effect = lower value): 0.982
- normalized growth (locus YDR069C, strain doa4, stronger effect = lower value): 1.01
- normalized growth (locus YDR137W, strain rgp1, stronger effect = lower value): 0.839 (active)
- normalized growth (locus YDR159W, strain sac3, stronger effect = lower value): 0.949
- normalized growth (locus YDR195W, strain ref2): 1.01
- normalized growth (locus YDR297W, strain sur2, stronger effect = lower value): 0.994
- normalized growth (locus YDR334W, strain swr1, stronger effect = lower value): 0.983
- normalized growth (locus YDR335W, strain msn5, stronger effect = lower value): 0.998
- normalized growth (locus YDR392W, strain spt3, stronger effect = lower value): 0.614 (active)
- normalized growth (locus YEL003W, strain gim4, stronger effect = lower value): 0.984
- normalized growth (locus YEL037C, strain rad23, stronger effect = lower value): 0.968
- normalized growth (locus YEL061C, strain CIN8 (second series), stronger effect = lower value): 0.972
- normalized growth (locus YER015W, strain faa2, stronger effect = lower value): 0.991
- normalized growth (locus YER016W, strain bim1, stronger effect = lower value): 0.99
- normalized growth (locus YER111C, strain swi4, stronger effect = lower value): 0.969
- normalized growth (locus YER155C, strain BEM2 (second series), stronger effect = lower value): 0.923
- normalized growth (locus YFR010W, strain ubp6, stronger effect = lower value): 0.962
- normalized growth (locus YGL167C, strain pmr1, stronger effect = lower value): 0.972
- normalized growth (locus YGL173C, strain kem1, stronger effect = lower value): 0.98
- normalized growth (locus YGL227W, strain vid30, stronger effect = lower value): 0.987
- normalized growth (locus YGL240W, strain doc1, stronger effect = lower value): 0.963
- normalized growth (locus YGL253W, strain hxk2, stronger effect = lower value): 0.912
- normalized growth (locus YHR013C, strain ard1, stronger effect = lower value): 0.926
- normalized growth (locus YHR027C, strain rpn1, stronger effect = lower value): 0.987
- normalized growth (locus YHR030C, strain SLT2, stronger effect = lower value): 0.974
- normalized growth (locus YHR079C, strain IRE1, stronger effect = lower value): 0.987
- normalized growth (locus YHR142W, strain chs7, stronger effect = lower value): 0.866 (active)
- normalized growth (locus YJL092W, strain hpr5, stronger effect = lower value): 0.96
- normalized growth (locus YJL095W, strain BCK1 (second series), stronger effect = lower value): 0.975
- normalized growth (locus YJL095W, strain BCK1, stronger effect = lower value): 0.975
- normalized growth (locus YJL115W, strain asf1, stronger effect = lower value): 0.988
- normalized growth (locus YJL129C, strain trk1, stronger effect = lower value): 0.965
- normalized growth (locus YJL154C, strain vps35, stronger effect = lower value): 0.983
- normalized growth (locus YJL164C, strain tpk1, stronger effect = lower value): 0.923
- normalized growth (locus YJL166W, strain qcr8, stronger effect = lower value): 0.923
- normalized growth (locus YJL187C, strain SWE1, stronger effect = lower value): 0.987
- normalized growth (locus YJR066W, strain TOR1, stronger effect = lower value): 0.933
- normalized growth (locus YKL160W, strain elf1, stronger effect = lower value): 0.913
- normalized growth (locus YKR026C, strain gcn3, stronger effect = lower value): 0.988
- normalized growth (locus YKR091W, strain srl3, stronger effect = lower value): 0.975
- normalized growth (locus YLL001W, strain dnm1, stronger effect = lower value): 0.903
- normalized growth (locus YLL026W, stronger effect = lower value): 0.979
- normalized growth (locus YLL041C, strain sdh2, stronger effect = lower value): 0.986
- normalized growth (locus YLR027C, strain aat2, stronger effect = lower value): 0.969
- normalized growth (locus YLR113W, strain HOG1, stronger effect = lower value): 0.931
- normalized growth (locus YLR221C, strain rsa3, stronger effect = lower value): 0.912
- normalized growth (locus YLR258W, strain gsy2, stronger effect = lower value): 0.956
- normalized growth (locus YLR262C, strain YPT6 (second series), stronger effect = lower value): 0.798 (active)
- normalized growth (locus YLR320W, strain mms22, stronger effect = lower value): 0.902
- normalized growth (locus YLR342W, strain FKS1, stronger effect = lower value): 0.952
- normalized growth (locus YLR357W, strain rsc2, stronger effect = lower value): 0.909
- normalized growth (locus YLR370C, strain arc18, stronger effect = lower value): 0.966
- normalized growth (locus YLR384C, strain iki3, stronger effect = lower value): 0.986
- normalized growth (locus YML120C, strain ndi1, stronger effect = lower value): 0.933
- normalized growth (locus YMR058W, strain fet3, stronger effect = lower value): 0.935
- normalized growth (locus YMR125W, strain sto1, stronger effect = lower value): 0.951
- normalized growth (locus YMR129W, stronger effect = lower value): 0.977
- normalized growth (locus YMR205C, strain PFK2, stronger effect = lower value): 0.923
- normalized growth (locus YMR231W, strain pep5, stronger effect = lower value): 0.993
- normalized growth (locus YNL071W, strain lat1, stronger effect = lower value): 0.89 (active)
- normalized growth (locus YNL183C, strain NPR1, stronger effect = lower value): 0.917
- normalized growth (locus YNL209W, strain ssb2, stronger effect = lower value): 0.974
- normalized growth (locus YNL248C, strain rpa49, stronger effect = lower value): 0.951
- normalized growth (locus YNL322C, strain KRE1 (second series), stronger effect = lower value): 0.964
- normalized growth (locus YNR049C, strain mso1, stronger effect = lower value): 0.983
- normalized growth (locus YOR001W, strain rrp6, stronger effect = lower value): 1
- normalized growth (locus YOR070C, strain gyp1, stronger effect = lower value): 0.951
- normalized growth (locus YOR080W, strain dia2, stronger effect = lower value): 0.999
- normalized growth (locus YOR083W, strain WHI5, stronger effect = lower value): 0.919
- normalized growth (locus YOR106W, strain vam3, stronger effect = lower value): 0.969
- normalized growth (locus YOR231W, strain MKK1, stronger effect = lower value): 0.958
- normalized growth (locus YOR265W, strain rbl2, stronger effect = lower value): 0.969
- normalized growth (locus YOR270C, strain vph1, stronger effect = lower value): 0.949
- normalized growth (locus YOR290C, strain snf2, stronger effect = lower value): 0.874
- normalized growth (locus YPL051W, strain arl3, stronger effect = lower value): 0.923
- normalized growth (locus YPL078C, strain atp4, stronger effect = lower value): 0.902
- normalized growth (locus YPL106C, strain sse1, stronger effect = lower value): 0.913
- normalized growth (locus YPL240C, strain hsp82, stronger effect = lower value): 0.985
- normalized growth (locus YPL256C, strain CLN2, stronger effect = lower value): 0.973
